# High-throughput results as filed in PubChem.
# An excerpt weighted towards active compounds, which were near 7.1% of everything screened.
# ELG1 repair inh – qHTS screen for small molecules that inhibit ELG1-dependent DNA repair in human embryonic kidney (HEK293T) cells expressing luciferase-tagged ELG1 | Potency, µM (top dose mostly 46.1 µM), inactives show at the highest dose activity change, negative = inhibition, usual class: inhibitors | 2.3% of 330,000 active | HEK293T ELG1-luciferase reporter, luminescence, 16 h; DNA damage induced by 5-fluorouridine; also: % is scaled to controls: 0 for no effect and ±100 for the full control effect; nearly all actives have a fitted effect of over 55% in size
#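 Step one: seed 2,000 cells per well. Step two: pin-transfer compound or DMSO alongside 5-fluorouridine. Step three: incubate 16 hr, 37 °C, 5% CO2. Step four: add ONE-Glo, wait 30 min, read luminescence.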
# ELG1 genotoxic – qHTS screen for small molecules that induce genotoxicity in human embryonic kidney (HEK293T) cells expressing luciferase-tagged ELG1. HEK293T ELG1-luciferase reporter, luminescence, 16 h. Potency, µM (top dose mostly 46 µM), without a hit: top-dose activity change, positive = activation, hits mostly activators. 1.3% of 330,000 active. AID 504466, 2011; also: % of control where 0% means no effect; nearly all actives have a fitted effect of over 60% in size
#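 Step 1: seed 2,000 HEK293T ELG1-luciferase cells per well. Step 2: add compound or DMSO, incubate 16 hr at 37 °C. Step 3: ONE-Glo, 30 min at room temperature, read luminescence.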
# MCF10A rereplic – A quantitative high throughput screen for small molecules that induce DNA re-replication in MCF 10a normal breast cells; MCF 10A DNA re-replication, Hoechst nuclear intensity, 48 h; Potency, µM (top dose mostly 46.1 µM), for inactives: top-dose activity, positive = re-replication, actives largely listed as activators; 2.9% of 350,000 active; also: % of control where 0% means no effect; nearly all actives have a fitted effect of over 50% in size
# A-T KAP1 phos – qHTS Assay for Identifying a Potential Treatment of Ataxia-Telangiectasia; F2112 A-T fibroblasts, KAP-1 phosphorylation AlphaLISA; neocarzinostatin DNA damage 30 min before lysis; 0.19% of 320,000 active; Potency, µM (top dose mostly 57.5 µM), for inactives: top-dose activation, most hits filed as activators; also: % of control where 0% means no effect; nearly all actives have a fitted effect of over 45% in size
#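 hTERT-immortalized A-T patient fibroblasts (F2112), 500 cells/well in OPTI-MEM, 1% FBS, got compounds for 60 min, then NCS for 30 min at 37C. Lysates were then assayed for phospho-KAP-1 by AlphaLISA (anti-pKAP1 donor, anti-KAP1 acceptor beads), 6 hr at 25C.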
# SW480 rereplic – A quantitative high throughput screen for small molecules that induce DNA re-replication in SW480 colon adenocarcinoma cells; SW480 DNA re-replication, Hoechst DNA content imaging, 48 h; Potency, µM (doses to about 46.1 µM), for the others: at the highest dose re-replication activation, usual class: activators; 1.8% of 340,000 active; also: % of control where 0% means no effect; nearly all actives have a fitted effect of over 55% in size
#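 Image-based DNA-content assay: after two days of treatment, nuclei were labelled with the DNA dye Hoechst and imaged, and hits were compounds raising the count of nuclei showing high fluorescence intensity.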
# p53 reactivator – qHTS assay for re-activators of p53 using a Luc reporter; H1299 p53-A138V BP100-luciferase reporter, luminescence, 24 h; Potency, µM (top dose mostly 92.2 µM), for inactives: top-dose activity change, positive = activation, most hits filed as activators; 0.063% of 320,000 active; also: % of control where 0% means no effect; nearly all actives have a fitted effect of over 45% in size
#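 p53-null H1299 cells stably carrying temperature-sensitive p53-A138V and a BP100-luciferase reporter were pinned with compounds (4-point, 1:5 series) and held 24 hrs at 37 deg C. Luminescence was read 10 min after detection reagent.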
# * marks the source's active call; other numbers are inactive results; ? = inconclusive; · = no result given. Calls follow the shape of the dose curve; as a rule, active = well fitted curve in the direction sought with a large enough effect; inconclusive = small, poorly fitted or top-dose-only effect, or another doubt; inactive = no such curve, though single readings can be large; an effect the other way counts as inactive or inconclusive. Potency is read from the fitted curve at half-maximal effect.
SMILES,ELG1 repair inh,ELG1 genotoxic,MCF10A rereplic,A-T KAP1 phos,SW480 rereplic,p53 reactivator
Cc1cc(C(=O)N/N=C/c2ccc(-c3ccc([N+](=O)[O-])cc3Cl)o2)n[nH]1,-12.6%,0.4%,18.4µM*,8.9%,18.4µM*,2.0%
O=S(=O)(c1ccc(OCC(O)CNC23CC4CC(CC(C4)C2)C3)c(Cl)c1)N1CCOCC1 (stereo unspecified),-15.9%,-2.2%,?,-3.4%,16.4µM*,1.2%
Cc1sc2nc3c(SC(C)C(=O)O)cc(C(=O)c4ccccc4O)cn3c(=O)c2c1C (stereo unspecified),9.9%,5.3%,16.4µM*,-4.3%,-5.6%,9.8%
Fc1ccc(CN2CCN3CCCC3C2C2CCCCC2)cc1F (stereo unspecified),-12.6%,-3.3%,20.6µM*,6.3%,?,-2.6%
Cc1c(C=O)c(C=O)c(C)n1Cc1ccccc1,?,-3.9%,10µM*,5.0%,?,-4.9%
COc1ccc(CCNC(=O)CN2C(=O)NC(Cc3c[nH]c4ccccc34)C2=O)cc1 (stereo unspecified),?,-4.5%,6.0%,2.7%,-6.0%,-1.9%
O=C(CN1C(=O)CNC1=O)Nc1cc(Cl)cc(Cl)c1,8.2%,-0.2%,5.7%,5.6%,0.2%,-3.7%
COc1ccc(C(=O)Nc2ccc(Cl)c(S(=O)(=O)N3CCOCC3)c2)cc1,9.2µM*,-16.9%,?,2.9%,3.3%,19.1%
O=C(NC(CO)C(=O)OCc1ccccc1)OCc1ccccc1 (stereo unspecified),-0.3%,0.9%,0.5%,9.5%,-7.4%,-2.6%
CC(OC(=O)C1=COCCO1)C(=O)Nc1ccc(Cl)cn1 (stereo unspecified),-1.4%,1.2%,19.6%,6.5%,14.4%,0.2%
O=C(COC(=O)c1ccc([N+](=O)[O-])s1)c1ccc[nH]1,1.2%,-1.1%,-1.0%,-6.5%,4.1%,5.8%
COc1ccc(-c2[nH]c(-c3cc(OC)c4c(c3)OCO4)nc2-c2ccccc2)cc1,20.6µM*,-7.0%,13µM*,-2.5%,-3.7%,16.0%
O=C(CCNS(=O)(=O)c1ccccc1)N1CCCCCCC1,?,?,-9.4%,1.7%,-27.5%,10.2%
COc1ccccc1NC(=S)N(Cc1ccco1)Cc1cc2cc(C)c(C)cc2[nH]c1=O,?,6.6%,2.06µM*,2.8%,5.8µM*,0.6%
Cc1ccc(C(=O)NC(=S)NNS(=O)(=O)c2ccccc2)cc1,6.2%,-7.8%,?,2.7%,-3.0%,0.5%
CCCCOC(=O)c1ccc(NC(=O)c2c(OC)cccc2OC)cc1,1.9%,0.0%,15.3%,1.1%,-4.2%,-4.1%
Cc1cc(C(=O)N/N=C/c2ccc([N+](=O)[O-])s2)n[nH]1,16.4µM*,-9.1%,?,-0.4%,?,6.0%
CN1CCN(c2ccc([N+](=O)[O-])cc2C(=O)c2ccccc2)CC1,-7.4%,-0.8%,1.6%,-0.1%,?,5.1%
Cc1cc(C)c(C)c(S(=O)(=O)Nc2ccccc2C(=O)O)c1C,20.9%,-3.3%,-5.1%,-1.9%,-3.1%,-2.0%
Cc1ccc(CNC(=O)c2cccc3c2C(=O)c2ccc(N4CCOCC4)cc2S3(=O)=O)cc1,11.6µM*,-7.4%,?,3.1%,-2.6%,-6.8%
COc1cc(C(=O)OCC(=O)NC(N)=O)cc(CN2C(=O)c3ccccc3C2=O)c1OC,-11.6%,-3.7%,-7.5%,15.8%,-8.4%,-3.9%
COc1cc(/C=C2\CCc3ccccc3C2=O)cc(OC)c1OC,?,0.3%,?,7.2%,?,20.8%
O=C(NC1CCCCC1)C(c1cccs1)N(C(=O)c1ccccn1)c1ccccc1 (stereo unspecified),?,-5.8%,-13.9%,-0.5%,-15.3%,0.7%
COc1ccc(-c2cc(C(=O)OCC(=O)Nc3ccc4c(c3)OCO4)c3ccccc3n2)cc1,?,0.3%,-2.2%,0.3%,-1.3%,-9.5%
COc1cccc(N/C=C/C(=O)c2ccc(Br)cc2)c1,·,·,22.9%,·,0.9%,·
SMILES,ELG1 repair inh,ELG1 genotoxic,MCF10A rereplic,A-T KAP1 phos,SW480 rereplic,p53 reactivator
Cc1ccc(N2CC(C(=O)N(C)CC(=O)Nc3ccc(Cl)c(C(F)(F)F)c3)CC2=O)cc1 (stereo unspecified),?,-4.1%,?,4.6%,?,-6.9%
COc1ccc(-c2cc(C(F)F)n3ncc(C(=O)NCCCN4CCCC4=O)c3n2)cc1,6.51µM*,-11.3%,-4.2%,-3.2%,-0.9%,-5.7%
COc1ccc(Br)cc1/C=N/Nc1ccccn1,2.3%,0.8%,23.1µM*,-1.1%,?,·
CCOc1ccc(S(=O)(=O)O)c2cccnc12,·,·,7.9%,·,-4.2%,·
CN(C)c1ccc(-c2cc(O)c3ncccc3c2)cc1,?,16.4µM*,-17.1%,-21.5%,?,?
CCN1C(=O)c2cccc3c(S(=O)(=O)N4CCCC4C(=O)O)ccc1c23 (stereo unspecified),6.5%,3.0%,-14.4%,2.5%,18.4µM*,-0.2%
COc1ccc(Cc2nnc(NC(=O)c3cc(OC)cc(OC)c3)s2)cc1,?,-1.9%,13µM*,-1.6%,102.3%,28.8%
CCN(CC)S(=O)(=O)c1cc(NC(=O)Cc2n[nH]c(=O)c3ccccc23)ccc1C,20.6µM*,-0.8%,-4.9%,11.5%,1.8%,-2.4%
CCCn1nc(C(=O)N2CC(=O)Nc3ccccc32)c2ccccc2c1=O,?,2.8%,14.6µM*,-3.0%,14.6µM*,-2.5%
COC(=O)Nc1ccc(S(=O)(=O)N2CCCc3cccc(O)c32)cc1,18.3µM*,-7.7%,13µM*,-0.8%,25.9µM*,-4.9%
NC(=O)c1ccc2c(=O)c(O)c(-c3cc(Cl)c(N)c(Cl)c3)[nH]c2c1,7.4%,1.7%,0.9%,17.6%,-7.0%,11.1%
CCOc1cc(/C=C2/C(=O)ON=C2C)ccc1OCc1ccc(F)cc1,22.1%,-20.0%,?,0.5%,18.4µM*,7.6%
CCOC(=O)CC(=O)CSc1nc2ccc(C)cc2cc1C#N,?,16.4µM*,23.1µM*,-2.8%,-1.1%,?
O=C(CCNC(=O)c1ccc(Cl)cc1)Nc1ccccc1N1CCCCC1,9.4%,-0.7%,-0.4%,6.7%,0.0%,10.1%
COc1ccc(NC2=C(c3ccc(OC)cc3)C(=O)c3ccccc32)cc1,-5.7%,5.0%,-4.8%,-9.2%,-13.1%,-4.5%
